Measurements taken from PubChem BioAssay AID651956 (Broad Institute, 2012).
Measured potencies and affinities stand elsewhere. Records with an inconclusive call do not appear. Values without a mark were called inactive.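 Rule for the calls: active = in every test run, a fitted half-maximal concentration for signal decrease at or below twice the highest tested concentration; inconclusive = runs disagree, flat 30 to 70% decrease, or poor fit; inactive = the rest.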

assay: activation of miR-122 Renilla sensor silencing – cell-based, Huh7 psiCHECK-miR122, Renilla luciferase, cherry-picked, dose response (AID 651956); conditions: Huh7 psiCHECK-miR122 Renilla luciferase reporter, 48 h; series mostly up to 35 µM; activity change, negative = signal decrease: at the top concentration;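 note: Renilla luciferase from a miR-122 sensor reporter so lower signal means miR-122 activation; 0% = median neutral control wells and -100% = median positive control wells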

Row | SMILES | activity change, negative = signal decrease
1 | CC(=O)N1[C@H](CNC(=O)C2CC2)[C@H](c2ccc(-c3cccc(F)c3)cc2)[C@@H]1CO | 0%
2 | C[C@H](CO)N1C[C@H](C)[C@H](CN(C)S(=O)(=O)c2ccc(F)cc2)Oc2ccc(NS(C)(=O)=O)cc2C1=O | -31.1%
3 | CC(C)NC(=O)N(C)C[C@H]1Oc2cc(C#C[C@H](C)O)ccc2S(=O)(=O)N([C@@H](C)CO)C[C@H]1C | 67.8%
4 | CNc1nc(NCC2CCCCC2)c2sccc2n1 | -42%
5 | CNC[C@H]1Oc2cc(C#CC3CCCCC3)ccc2S(=O)(=O)N([C@H](C)CO)C[C@@H]1C | -132%
6 | COCC(=O)Nc1ccc2c(c1)C(=O)N(C)[C@@H]1CC[C@H](CC(=O)NC3CCCC3)O[C@H]1CO2 | 124%
7 | CC(C)C(=O)Nc1ccc2c(c1)C(=O)N(C)[C@H]1CC[C@H](CC(=O)NCCc3ccccc3)O[C@H]1CO2 | 182%
8 | COCC(=O)N1[C@H](CO)[C@@H](c2ccccc2)[C@H]1CNC(=O)c1ccccn1 | 15.5%
9 | CN1C(=O)c2cc(NC(=O)c3cccs3)ccc2OC[C@H]2O[C@@H](CC(=O)N3CCCCC3)CC[C@H]21 | -31.5%
10 | CCCNC(=O)N1[C@H](CO)[C@@H](c2ccccc2)[C@H]1CNC(=O)c1ccccc1 | -30.3%
11 | COCC(=O)N1[C@H](CO)[C@H]2c3ccccc3N(C(=O)C3CC3)C[C@H]21 | 0%
12 | Cc1nc(C)c(C(=O)Nc2ccc(Oc3ccccc3)cc2)o1 | -16.7%
13 | CN1C(=O)c2cc(NS(=O)(=O)c3cccc(F)c3)ccc2OC[C@@H]2O[C@@H](CC(=O)NCCN3CCCCC3)CC[C@H]21 | 57.9%
14 | COc1ccccc1C(=O)N1C[C@@H]2[C@H](c3ccccc31)[C@H](CO)N2CC1CCCC1 | 198%
15 | O=C(COc1ccccc1F)N1CCc2ccccc2C1 | 42.4%
16 | CCCCCn1c(=O)[nH]c2cc(C(=O)NCCN3C(C)CCCC3C)ccc2c1=O (stereo not drawn) | 56.6%
17 | COc1ccc(-c2cn3c(C)c(C(=O)Nc4cccc(NC(C)=O)c4)sc3n2)cc1 | 1.92%
18 | CCOC(=O)CSc1nnnn1-c1cccc2ccccc12 | 72.1%
19 | Cc1ccc(-c2nnn(CC(=O)N(CC(=O)NCC3CCCO3)c3ccccc3)n2)o1 (stereo not drawn) | -15.9%

Row | SMILES | activity change, negative = signal decrease
20 | COC(=O)C[C@H]1CC[C@@H]2[C@@H](COc3ccc(NC(=O)Nc4cccc(F)c4)cc3C(=O)N2C)O1 | 55.7%
21 | CCNC(=O)C[C@@H]1CC[C@H]2[C@@H](COc3ccc(NC(=O)c4ccc(C(F)(F)F)cc4)cc3C(=O)N2C)O1 | -32.2%
22 | CNC(=O)C[C@@H]1CC[C@@H]2[C@@H](COc3ccc(NC(=O)c4ccccc4OC)cc3C(=O)N2C)O1 | 124%
23 | CO[C@H]1CN(C)C(=O)c2cc(NC(C)=O)ccc2OC[C@@H](C)N(C(=O)c2ccccn2)C[C@H]1C | 111%
24 | COCC(=O)Nc1ccc2c(c1)C(=O)N(C)[C@H]1CC[C@@H](CC(=O)NC3CCCC3)O[C@H]1CO2 | 68.8%
25 | CC(C)NC(=O)N1C[C@@H]2[C@H](c3ccccc31)[C@H](CO)N2Cc1ccccc1 | -18.9% [at 30 µM]
26 | CCCNC(=O)N1C[C@@H]2[C@H](c3ccccc31)[C@H](CO)N2C(=O)C1CCOCC1 | -8.33%
27 | COC(=O)C[C@@H]1CC[C@@H]2[C@@H](COc3ccc(NC(=O)c4cc(F)cc(F)c4)cc3C(=O)N2C)O1 | -26.7%
28 | Cc1cc(C(=O)Nc2ccc3c(c2)C(=O)N(C)[C@@H]2CC[C@@H](CC(=O)N[C@H](C)c4ccccc4)O[C@H]2CO3)no1 | 8.39%
29 | CCNC(=O)Nc1ccc2c(c1)C(=O)N(C)[C@H]1CC[C@H](CC(=O)NCc3ccccc3F)O[C@H]1CO2 | 62%
30 | FC(F)(F)c1cnc(N2CCCN(C(=S)Nc3ccccc3)CC2)c(Cl)c1 | -21.4%
31 | COCC(=O)N(C)C[C@H]1Oc2cc(-c3ccccc3F)ccc2S(=O)(=O)N([C@@H](C)CO)C[C@@H]1C | -55.7%
32 | COc1ccc(-c2oc3ncnc(NCCCN4CCOCC4)c3c2-c2ccc(OC)cc2)cc1 | -8.77%
33 | O=C(C1CCCCC1)N1C[C@@H]2[C@H](c3ccccc31)[C@H](CO)N2Cc1ccccc1Cl | -10%
34 | CCNC(=O)C[C@H]1CC[C@H]2[C@@H](COc3ccc(NS(C)(=O)=O)cc3C(=O)N2C)O1 | -11.3%
35 | CCOc1cc(C(=O)NC(C)COC)cc(OCC)c1OCC (stereo not drawn) | -21.1%
36 | Cc1ccc(S(=O)(=O)NCCCNS(C)(=O)=O)cc1 | -0.902%
37 | CCCNC(=O)N1[C@@H]2CN(C(=O)c3ccccc3)c3ccccc3[C@@H]2[C@@H]1CO | 25.6%
38 | CN1C(=O)c2cc(NC(=O)c3ccno3)ccc2OC[C@H]2O[C@@H](CC(=O)NCC3CC3)CC[C@@H]21 | -30.3%
